Data as given in PubChem BioAssay (NCI).
Compounds without any hit were thinned out: in the full panel of roughly 83,000, 20% have a hit.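 Method: cells in 96-well plates; compound added at one concentration; 48 h incubation; percent growth measured; values under 10 scored active.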 Active and inactive are the calls of the source.

How the values were obtained:
Test in all cases: NCI-60 one-dose screen, 48 h (100 = growth as untreated, 0 = no growth, -100 = all killed)
Details in all cases: 10 µM unless noted
HT29 colon = test system: HT29 colon
SNB-75 CNS = test system: SNB-75 CNS
SNB-19 CNS = test system: SNB-19 CNS
U251 CNS = test system: U251 CNS
PC-3 prostate = test system: PC-3 prostate
SK-MEL-5 melanoma = test system: SK-MEL-5 melanoma
UACC-62 melanoma = test system: UACC-62 melanoma
SK-MEL-28 melanoma = test system: SK-MEL-28 melanoma
SK-MEL-2 melanoma = test system: SK-MEL-2 melanoma
LOX IMVI melanoma = test system: LOX IMVI melanoma

Measured: growth

Cn1ccnc1C(=O)/C=C/c1ccc(NC(=O)Nc2ccc(F)cc2)cc1
inactive: HT29 colon 11.7% | SNB-75 CNS 39.3% | SNB-19 CNS 33.9% | U251 CNS 20.1% | PC-3 prostate 53.2% | SK-MEL-5 melanoma 77.8% | UACC-62 melanoma 46.3% | SK-MEL-28 melanoma 75.5% | SK-MEL-2 melanoma 95%

C=CCn1c(SCC(=O)c2ccccc2)nnc1-c1c[nH]c2ccccc12
inactive: HT29 colon 112% | SNB-75 CNS 96.4% | SNB-19 CNS 98.3% | U251 CNS 107% | PC-3 prostate 89.1% | SK-MEL-5 melanoma 96.6% | UACC-62 melanoma 81.5% | SK-MEL-2 melanoma 105%

O=C1NC(=C(Cl)Cl)/C(=N/S(=O)(=O)N2CCCCC2CC2(C(F)(F)F)N=N2)N1 (stereo not given)
active: HT29 colon -25.7% | U251 CNS -1.13% | SK-MEL-28 melanoma 7.84% | SK-MEL-2 melanoma -4.45%
inactive: SNB-75 CNS 101% | SNB-19 CNS 40.8% | PC-3 prostate 60.5% | SK-MEL-5 melanoma 95.3% | UACC-62 melanoma 38.4%

CCOc1ccc2nc(NC(=O)c3ccc(C(F)(F)F)cc3)sc2c1
inactive: HT29 colon 97.9% | SNB-75 CNS 102% | SNB-19 CNS 101% | U251 CNS 100% | PC-3 prostate 108% | UACC-62 melanoma 99.1% | SK-MEL-28 melanoma 105% | SK-MEL-2 melanoma 103%

CCOC(=O)c1c(NC(=O)c2cccc(C(F)(F)F)c2)sc2cc(O)ccc12
inactive: HT29 colon 105% | SNB-75 CNS 73.4% | SNB-19 CNS 96% | U251 CNS 98.9% | PC-3 prostate 94.8% | UACC-62 melanoma 97.9% | SK-MEL-28 melanoma 108% | SK-MEL-2 melanoma 100%

Cn1c(SCC(=O)c2cccs2)nc2ccccc2c1=O
inactive: HT29 colon 106% | SNB-75 CNS 88.7% | SNB-19 CNS 102% | U251 CNS 97.5% | PC-3 prostate 90.3% | UACC-62 melanoma 92.6% | SK-MEL-28 melanoma 105% | SK-MEL-2 melanoma 98%

Cc1ccc2c(n1)C(=O)C(Cl)=C(Nc1cccc(C(C)C)c1)C2=O
inactive: HT29 colon 97% | SNB-75 CNS 68.6% | SNB-19 CNS 71.7% | U251 CNS 60.3% | PC-3 prostate 57.9% | UACC-62 melanoma 87.1% | SK-MEL-28 melanoma 63.1% | SK-MEL-2 melanoma 47.2%

Cc1cc(C(=O)Nc2sc3c(c2C(N)=O)CCC(=O)C3)ccc1OCCN1CCCCC1
inactive: HT29 colon 96.2% | SNB-75 CNS 95.2% | SNB-19 CNS 102% | U251 CNS 96.8% | PC-3 prostate 88.6% | UACC-62 melanoma 100% | SK-MEL-28 melanoma 115% | SK-MEL-2 melanoma 106%

O=C1[C@H]2Cc3c([nH]c4ccccc34)[C@@H](c3ccc(Br)cc3)N2C(=O)CN1C1CCN(Cc2ccccc2)CC1
inactive: SNB-75 CNS 51.1% | SNB-19 CNS 47.8% | U251 CNS 32.3% | PC-3 prostate 17% | UACC-62 melanoma 84% | SK-MEL-2 melanoma 28.8%
active: HT29 colon -30.9%

O=C(Nc1nc2ccc(O)cc2s1)c1cccc(C(F)(F)F)c1
inactive: HT29 colon 102% | SNB-75 CNS 118% | SNB-19 CNS 95.4% | U251 CNS 62.7% | PC-3 prostate 58.2% | UACC-62 melanoma 45.6% | SK-MEL-28 melanoma 82.2% | SK-MEL-2 melanoma 57.2%

O=C(N/N=C/c1ccco1)c1[nH]c2ccc(Br)cc2c1-c1ccccc1
inactive: SNB-75 CNS 31.7% | SNB-19 CNS 41.4% | U251 CNS 31.7% | PC-3 prostate 30.2% | UACC-62 melanoma 41.1% | SK-MEL-28 melanoma 59.9% | SK-MEL-2 melanoma 14.4%
active: HT29 colon -25.3% | SK-MEL-5 melanoma -16.2%

Nc1nc(N)c2c(n1)NC(c1ccc(C(F)(F)F)cc1)CC(c1ccc(Nc3nc(NCCO)nc(Nc4ccc(Cl)cc4)n3)cc1)=N2 (stereo not given)
active: HT29 colon -66.6% | SNB-19 CNS -79.1% | U251 CNS -22.3% | PC-3 prostate -31.5% | SK-MEL-5 melanoma -92.8% | UACC-62 melanoma -41.5% | SK-MEL-2 melanoma -80.3%
inactive: SNB-75 CNS 35.4%

O=C(c1ccc(Cl)cc1)C1[C@H](c2ccc(Cl)cc2)[C@@H](c2ccccc2)NC12C(=O)Nc1ccc(Br)cc12 (stereo not given in full)
inactive: SNB-75 CNS 43.9% | SNB-19 CNS 60.5% | U251 CNS 28.3% | PC-3 prostate 12.8% | SK-MEL-5 melanoma 54.8% | UACC-62 melanoma 37.4% | LOX IMVI melanoma 15.3% | SK-MEL-28 melanoma 67.3%

COc1ccc(NC2=CC(=O)C(C)=C(C)C2=O)cc1
inactive: HT29 colon 109% | SNB-75 CNS 123% | SNB-19 CNS 99.2% | U251 CNS 92% | PC-3 prostate 71.5% | UACC-62 melanoma 95.4% | SK-MEL-28 melanoma 99.4% | SK-MEL-2 melanoma 81.8%

COC(=O)c1ccc(NC(=S)N2CCc3ccc([N+](=O)[O-])cc3C2)cc1O
inactive: SNB-75 CNS 112% | SNB-19 CNS 97.6% | U251 CNS 111% | PC-3 prostate 98.7% | SK-MEL-5 melanoma 100% | UACC-62 melanoma 99.2% | SK-MEL-28 melanoma 106% | SK-MEL-2 melanoma 122%

Cc1cccc2sc(/N=C(\N)C(Br)Br)nc12
inactive: SNB-19 CNS 46.8% | PC-3 prostate 40.8% | SK-MEL-5 melanoma 51.4% | UACC-62 melanoma 22% | SK-MEL-28 melanoma 38.4%
active: SNB-75 CNS 7.62% | U251 CNS 9.02% | LOX IMVI melanoma -86% | SK-MEL-2 melanoma 5.61%

Cc1nc(-c2cc3ccccc3oc2=O)ccc1C(=O)/C=C/c1ccccn1
active: U251 CNS 8% | LOX IMVI melanoma -84.5%
inactive: SNB-75 CNS 56.3% | SNB-19 CNS 71.6% | PC-3 prostate 68.2% | SK-MEL-5 melanoma 95.9% | UACC-62 melanoma 71.1% | SK-MEL-28 melanoma 95.1% | SK-MEL-2 melanoma 108%

COc1cc(OC)c(C2C(Cl)C(=O)N2Nc2ncnc3ccccc23)cc1OC (stereo not given)
inactive: SNB-75 CNS 80.5% | SNB-19 CNS 98.9% | U251 CNS 91.7% | PC-3 prostate 89.6% | SK-MEL-5 melanoma 99.3% | UACC-62 melanoma 91.7% | LOX IMVI melanoma 45.6% | SK-MEL-28 melanoma 105% | SK-MEL-2 melanoma 121%

COc1cc(-c2ccc3ncnc(NC(C)c4ccccc4)c3c2)cnc1OC (stereo not given)
inactive: SNB-75 CNS 32.8% | SNB-19 CNS 48.7% | U251 CNS 63.4% | PC-3 prostate 29.5% | SK-MEL-5 melanoma 74.4% | UACC-62 melanoma 63.4% | LOX IMVI melanoma 34.4% | SK-MEL-28 melanoma 60.9% | SK-MEL-2 melanoma 47.3%

COc1ccc(-c2nc3ccc(-c4nnc(SCC(=O)Nc5ccc(C(=O)/C=C/c6ccccc6)cc5)o4)cc3[nH]2)cc1OC
inactive: SNB-75 CNS 90.3% | SNB-19 CNS 107% | U251 CNS 93.2% | PC-3 prostate 101% | SK-MEL-5 melanoma 95.5% | UACC-62 melanoma 95% | SK-MEL-28 melanoma 105% | SK-MEL-2 melanoma 108%
active: LOX IMVI melanoma -11.8%

O=[N+]([O-])c1ccc(O)c2ncccc12
inactive: SNB-75 CNS 48.5% | SNB-19 CNS 23.8% | U251 CNS 17.2% | PC-3 prostate 31.3% | SK-MEL-5 melanoma 15.3% | UACC-62 melanoma 10.5% | LOX IMVI melanoma 25.2% | SK-MEL-28 melanoma 29.1% | SK-MEL-2 melanoma 78.3%

CNC(=O)c1cc(-c2ccc(NC(=O)Nc3ccc(N4CCOCC4)c(C(F)(F)F)c3)cc2)nc2cccnc12
inactive: SNB-75 CNS 67.6% | SNB-19 CNS 58.8% | U251 CNS 43.7% | PC-3 prostate 52.1% | SK-MEL-5 melanoma 67.2% | UACC-62 melanoma 64.3% | LOX IMVI melanoma 31.1% | SK-MEL-28 melanoma 64.5% | SK-MEL-2 melanoma 67.8%

N/C(=N\c1nc2c(Br)cccc2s1)C(Br)Br
active: SNB-75 CNS -0.636% | U251 CNS -28.2% | UACC-62 melanoma -5.13% | LOX IMVI melanoma -84.9% | SK-MEL-28 melanoma -5.02% | SK-MEL-2 melanoma -42.1%
inactive: SNB-19 CNS 27.7% | PC-3 prostate 13.5% | SK-MEL-5 melanoma 68.3%

N[C@@H](Cc1cn(-c2ccnc3ccccc23)nn1)C(=O)O
inactive: SNB-75 CNS 98.5% | SNB-19 CNS 88.7% | U251 CNS 101% | PC-3 prostate 96.2% | SK-MEL-5 melanoma 103% | UACC-62 melanoma 95.4% | LOX IMVI melanoma 102% | SK-MEL-28 melanoma 97% | SK-MEL-2 melanoma 124%

COc1ccc(NC(=O)c2sc3nc(-c4cnccn4)cc(-c4cccs4)c3c2N)cc1
inactive: SNB-75 CNS 67.1% | SNB-19 CNS 93.6% | U251 CNS 55.5% | PC-3 prostate 82.7% | SK-MEL-5 melanoma 59.4% | UACC-62 melanoma 32.7% | LOX IMVI melanoma 18.4% | SK-MEL-28 melanoma 84.3% | SK-MEL-2 melanoma 86.6%

N#Cc1nc(-c2ccccc2)oc1N1CCC(CO)C1 (stereo not given)
inactive: SNB-75 CNS 89% | SNB-19 CNS 93.3% | U251 CNS 105% | PC-3 prostate 107% | SK-MEL-5 melanoma 106% | UACC-62 melanoma 89.4% | LOX IMVI melanoma 88.2% | SK-MEL-2 melanoma 127%
